Measurements as given in PubChem BioAssay (EPA / NIEHS).
Calls of active or inactive are those of the source. The calls were made as follows: active = hit-call score of the fitted dose curve at least 0.9, where 1 is the maximum; inactive = score below 0.9.

Read-out: Low-density lipoprotein receptor (LDLR), LDLR (gene 3949)
Test: BSK_CASM3C_LDLR: BioMAP Diversity Plus: CASM3C Assay for Low-density lipoprotein receptor (LDLR) Biomarker Activity (AID 2283045);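 also: LDLR protein level on the cell surface quantified by ELISA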
Conditions: primary human coronary artery smooth muscle cells; actives raise or lower the signal

Structure (SMILES) | outcome | AC50
c1ccc2ncccc2c1 | inactive | –
CC(C)c1nnc2ccc(-c3ocnc3-c3cc(F)ccc3F)cn12 | – | 0.551 µM (active)
CCCCCCCCN(C)C | inactive | –
O=C(NO)C1(NS(=O)(=O)c2ccc(Oc3ccc(F)cc3)cc2)CCOCC1 | inactive | –
O=C(O)[C@H](O)[C@@H](O)C(=O)O | inactive | –
CC(C)CCCCCCOC(=O)C1CCCCC1C(=O)OCCCCCCC(C)C (centres undefined) | inactive | –
NC(=O)NN=Cc1ccc([N+](=O)[O-])o1 | inactive | –
OCc1ccccc1 | inactive | –
OC(CCl)CCl | inactive | –
NC(=O)N(O)[C@@H]1COc2cc(OCc3ccccc3)ccc21 | inactive | –
Cc1ncc([C@@H](CCCCCCc2ccc3c(n2)NCCC3)CC(=O)O)cn1 | inactive | –
CCCCCCCCCCCCCCCCOS(=O)(=O)O | inactive | –
COc1cc(C(C)C)c2c(c1)S(=O)(=O)N(COc1cc(=O)n3cccc(OCCN4CCCCC4)c3n1)C2=O | – | 3.65 µM (active)
CC(=O)c1ccccc1 | inactive | –
CCCCOC(=O)c1ccccc1 | inactive | –
Cc1nc(-c2ccccn2)ncc1C(=O)Nn1cc(C)c2cc(F)ccc21 | inactive | –
CC[C@H](C)C(=O)O[C@H]1C[C@H](O)C=C2C=C[C@H](C)[C@H](CC[C@@H](O)C[C@@H](O)CC(=O)O)[C@H]21 | inactive | –
C=CCc1cc(S(=O)(=O)c2ccc(O)c(CC=C)c2)ccc1O | – | 32.2 µM (active)
CCc1ccc(O)c(C(C)(C)C)c1 | inactive | –
OCCC(F)(F)C(F)(F)C(F)(F)C(F)(F)F | inactive | –
OCc1c[nH]c2ccccc12 | inactive | –
CCCCCCOC(=O)CC(CC(=O)OCCCCCC)(OC(=O)CCC)C(=O)OCCCCCC | inactive | –
OCCOCCOCCO | inactive | –
CCc1cccc(CC)c1N | inactive | –
COCc1nnc(-c2ccc[n+]([O-])c2)n1-c1c(Cl)c(Cl)cc2[nH]c(=O)c(=O)[nH]c12 | inactive | –
NC(=O)N1c2ccccc2C=Cc2ccccc21 | inactive | –
FC(F)=C(F)C(F)(F)C(F)(F)C(F)(F)C(F)(F)C(F)(F)C(F)(F)F | inactive | –

Read-out: Monocyte Chemoattractant Protein-1 (MCP1), CCL2 (gene 6347)
Test: BSK_CASM3C_MCP1: BioMAP Diversity Plus: CASM3C Assay for Monocyte Chemoattractant Protein-1 (MCP1) Biomarker Activity (AID 2283046);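 also: MCP-1 level quantified by ELISA 24 h after dosing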
Conditions: primary human coronary artery smooth muscle cells; actives raise or lower the signal

Structure (SMILES) | outcome | AC50
c1ccc2ncccc2c1 | inactive | –
CC(C)c1nnc2ccc(-c3ocnc3-c3cc(F)ccc3F)cn12 | inactive | –
CCCCCCCCN(C)C | inactive | –
O=C(NO)C1(NS(=O)(=O)c2ccc(Oc3ccc(F)cc3)cc2)CCOCC1 | inactive | –
O=C(O)[C@H](O)[C@@H](O)C(=O)O | inactive | –
CC(C)CCCCCCOC(=O)C1CCCCC1C(=O)OCCCCCCC(C)C (centres undefined) | inactive | –
NC(=O)NN=Cc1ccc([N+](=O)[O-])o1 | inactive | –
OCc1ccccc1 | inactive | –
OC(CCl)CCl | inactive | –
NC(=O)N(O)[C@@H]1COc2cc(OCc3ccccc3)ccc21 | inactive | –
Cc1ncc([C@@H](CCCCCCc2ccc3c(n2)NCCC3)CC(=O)O)cn1 | inactive | –
CCCCCCCCCCCCCCCCOS(=O)(=O)O | inactive | –
COc1cc(C(C)C)c2c(c1)S(=O)(=O)N(COc1cc(=O)n3cccc(OCCN4CCCCC4)c3n1)C2=O | inactive | –
CC(=O)c1ccccc1 | inactive | –
CCCCOC(=O)c1ccccc1 | inactive | –
Cc1nc(-c2ccccn2)ncc1C(=O)Nn1cc(C)c2cc(F)ccc21 | inactive | –
CC[C@H](C)C(=O)O[C@H]1C[C@H](O)C=C2C=C[C@H](C)[C@H](CC[C@@H](O)C[C@@H](O)CC(=O)O)[C@H]21 | inactive | –
C=CCc1cc(S(=O)(=O)c2ccc(O)c(CC=C)c2)ccc1O | – | 16.2 µM (active)
CCc1ccc(O)c(C(C)(C)C)c1 | inactive | –
OCCC(F)(F)C(F)(F)C(F)(F)C(F)(F)F | inactive | –
OCc1c[nH]c2ccccc12 | inactive | –
CCCCCCOC(=O)CC(CC(=O)OCCCCCC)(OC(=O)CCC)C(=O)OCCCCCC | inactive | –
OCCOCCOCCO | inactive | –
CCc1cccc(CC)c1N | inactive | –
COCc1nnc(-c2ccc[n+]([O-])c2)n1-c1c(Cl)c(Cl)cc2[nH]c(=O)c(=O)[nH]c12 | inactive | –
NC(=O)N1c2ccccc2C=Cc2ccccc21 | inactive | –
FC(F)=C(F)C(F)(F)C(F)(F)C(F)(F)C(F)(F)C(F)(F)C(F)(F)F | inactive | –
